An excerpt weighted towards active compounds, which were near 8.6% of everything screened.
MARV entry inh: qHTS for Inhibitors of binding or entry into cells for Marburg Virus; Marburg virus pseudotype entry/binding inhibition, cell-based; Potency, µM (top dose mostly 49.2 µM), for inactives: at the top dose activity change, negative = inhibition, hits mostly inhibitors; hit rate 6.5% among 18,000
LASV entry inh: qHTS for Inhibitors of binding or entry into cells for Lassa Virus | Lassa virus pseudotyped entry inhibition, cell-based qHTS | Potency, µM (titrated, usually from 49.2 µM), inactives show top-dose activity change, negative = inhibition, usual class: inhibitors | hit rate 4.1% among 18,000 | AID 720533, 2013
Active calls of the source: *; ? = inconclusive; / = not tested or not shown; ! = repeats disagree; [ ] = another dose, or the depositor's remark. Calls come from the whole dose curve; tested in HEK293 cells. % is set by controls: 0 for no effect and ±100 for the full control effect; potency is the fitted concentration of half-maximal effect.

SMILES	MARV entry inh	LASV entry inh
COc1cc(CN2CCC3(CCC(CNC(=O)c4ccco4)O3)CC2)cc(OC)c1 (stereo not drawn)	?	1%
Cc1ccc(S(=O)(=O)/C=C/C#N)cc1	2.8µM*	7.1µM*
O=C(Nc1ccc(Br)cc1)c1cccc(S(=O)(=O)Nc2ccc(Br)cc2)c1	?	22µM*
CN(C)CCc1c[nH]c2ccc(O)cc12	-13%	-9%
O=C(NC(CC1=CCCCC1)c1ccc2ccccc2c1)C(F)(F)F (stereo not drawn)	-17%[8.59 µM]	7%[8.59 µM]
C[C@H](N)[C@H](O)c1ccc(O)c(O)c1	5µM*	?
CS(=O)(=O)Nc1cccc(-c2nc(N3CCNCC3)c3ccccc3n2)c1	?	15%
CN1CCN(Cc2ccc(-c3cc4ncnc(Nc5ccc(OCc6cccc(F)c6)c(Cl)c5)c4s3)o2)CC1	10µM*	?
CC1=C[C@@H](COCc2ccccc2)O[C@@]2(C1)C(=O)N(Cc1ccccc1C(F)(F)F)c1ccccc12	5%[8.59 µM]	11%[8.59 µM]
COC(=O)c1c(OCC2CCCN(C)C2)cc(=O)n2c1CCN(Cc1ccc(OC)c(O)c1)CC2 (stereo not drawn)	?	-18%
CCCCCCCCCC(=O)O	2%	-5%
COc1c2c(cc3c1OCO3)C13C=CC(OC)CC1N(C2)CC3O (stereo not drawn)	5%	2%
Oc1ccc(/C=C\c2cc(O)cc(O)c2)cc1	11µM*	10µM*
CCCCCCCCCCCCC[N+](C)(C)Cc1ccccc1	8.9µM*	18µM*
CC(C)C[C@@H](CC(=O)N[C@@H](CCC(=O)O)CC(=O)O)NC(=O)[C@@H]1CCCC[C@H]1NC(=O)C[C@H](CCCN)NC(=O)C[C@H](Cc1ccccc1)NC(=O)[C@@H]1CCCC[C@H]1N	-7%	-8%
COc1ccccc1O	24%[107 µM]	-13%[107 µM]
O=C(/C=C/c1ccc(O)c(O)c1)OC(Cc1ccc(O)c(O)c1)C(=O)O (stereo not drawn)	8.9µM*	-5%
CN1[C@@H]2CC[C@H]1CC(OC(=O)c1c[nH]c3ccccc13)C2 (stereo partly drawn)	20µM*!	?
O=c1[nH]c(=O)n([C@H]2CCCO2)cc1F	8%	-6%
OC[C@H]1O[C@@H](n2cnc3cc(Cl)c(Cl)cc32)[C@H](O)[C@H]1O	-10%	-2%
CCS(=O)(=O)Nc1cc(C(=O)N2CCCN(C=O)CC2)c2c(c1)nc(-c1ccccc1)n2C	3%	6%
C[C@@]12CCC(=O)C=C1CC[C@@H]1[C@@H]2[C@H](O)C[C@]2(C)[C@@H]1CC[C@]2(O)C(=O)CO	-11%[17.8 µM]	-17%[17.8 µM]
CN1C[C@H](C(=O)N[C@]2(C)O[C@@]3(O)[C@@H]4CCCN4C(=O)[C@H](Cc4ccccc4)N3C2=O)C=C2c3cccc4[nH]cc(c34)C[C@H]21	-11%	-24%
C[C@@]12C(=O)OC(=O)[C@@]1(C)[C@@H]1CC[C@@H]2O1	4%	-13%
OC[C@@H](O)C(O)[C@H](O)[C@H](O)CO (stereo partly drawn)	15%	1%
SMILES	MARV entry inh	LASV entry inh
CCCCCCN1C[C@@H](n2cc(C3CC3)nn2)[C@H](O)C[C@H]1c1ccc(C)cc1	-33%	/
CO[C@@H]1[C@H](OC(=O)/C=C/C=C/C=C/C=C/C(=O)O)CC[C@]2(CO2)[C@H]1[C@@]1(C)O[C@@H]1CC=C(C)C	-9%	?
O=C[C@H](O)[C@@H](O)[C@H](O)[C@H](O)CO	13%	-6%
COCCC(=O)NCC1Cc2cc(Cl)cc(-c3ccc4[nH]ccc4c3)c2O1 (stereo not drawn)	7.1µM*	7.1µM*
COc1ccc([C@H]2C[C@@H](O)[C@H](n3cc(COC(=O)c4ccccc4)nn3)CN2CC2CCCCC2)cc1	?	12%
N=C1N=C(N)c2cc3ccccc3cc21	20µM*	35µM*
CCn1c(-c2nonc2N)nc2cnc(Oc3cccc(NC(=O)c4ccc(N(C)C)cc4)c3)cc21	16%	18%
OC[C@H]1O[C@@H](n2cnc3c(=S)nc[nH]c32)[C@H](O)[C@@H]1O	7.9µM*	6.3µM*
COC(=O)Nc1nc2ccc(C(=O)c3ccccc3)cc2[nH]1	?	-32%[17.8 µM]
CCN1/C(=C/C=C/c2sc3ccccc3[n+]2CC)Sc2ccccc21	2.8µM*	2.5µM*
CC(CCC(=O)OC[C@H]1O[C@H](C#Cc2ccccc2)C=C[C@H]1Oc1ccc(C)cc1)=NO[C@H](C)c1cn([C@@H]2COC[C@@H]2O)nn1	0%[8.59 µM]	/
CCN(CCO)C(=O)c1cnn(-c2ncc3c(n2)-c2ccccc2CCC3)c1C1CC1	41%	33%
